# PTHR1 ag = qHTS for PTHR1 Agonists: Primary Screen | HEK293 GP2 PTHR1 cells, GloSensor cAMP luminescence, 1 h | Potency, µM (highest dose often 115 µM), hits mostly activators | hit rate 0.075% among 410,000; note: nearly all actives have a fitted effect of over 55% in size
#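 HEK-293-derived GP2 cells expressing PTHR1 and a GloSensor cAMP reporter, 3,000/well, plated overnight, given luciferin plus IBMX (each 0.5 mM as added) for 1 h at 37 °C, then compound for 1 h at 37 °C. Luminescence was read after 15 min at room temperature.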
# TRHR enhancer-1 = qHTS for Small Molecule Agonists and Allosteric Enhancers of Human TRH Receptor: Primary Screen for Enhancers; TRHR cells, fluo-8 calcium fluorescence, EC20 TRH enhancement; enhancement, % at 2 µM; hit rate 0.66% among 360,000; in the data active = enhancement above about 30%
# Target sequence (P34981 whole entry, looked up): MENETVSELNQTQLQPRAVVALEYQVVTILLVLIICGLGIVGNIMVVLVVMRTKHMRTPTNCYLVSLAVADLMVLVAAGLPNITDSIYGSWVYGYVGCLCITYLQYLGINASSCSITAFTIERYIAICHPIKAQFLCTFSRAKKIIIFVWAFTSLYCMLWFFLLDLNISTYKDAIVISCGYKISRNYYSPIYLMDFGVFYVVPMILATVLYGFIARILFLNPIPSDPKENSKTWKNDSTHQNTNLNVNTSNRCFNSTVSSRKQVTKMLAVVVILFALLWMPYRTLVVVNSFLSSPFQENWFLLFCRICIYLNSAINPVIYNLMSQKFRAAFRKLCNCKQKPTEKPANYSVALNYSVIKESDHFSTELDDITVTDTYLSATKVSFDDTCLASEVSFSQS
#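 TRHR-expressing cells loaded with fluo-8 calcium dye were read kinetically (ex 480/em 530) during compound addition, then stimulated with an EC20 of TRH (10 nM final). Enhancement of the Gq-mediated intracellular calcium response was scored.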
# TRHR agonist-1 = qHTS for Small Molecule Agonists and Allosteric Enhancers of Human TRH Receptor: Primary Screen for Agonists; Thyrotropin-releasing hormone receptor (Homo sapiens), P34981; TRHR cells, calcium flux fluo-8, FDSS agonist mode; activation, % at 2 µM; hit rate 0.18% among 360,000; AID 493084, 2011; in the data active = activation above about 30%
#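 Agonist-mode FDSS calcium read (Ex 480/Em 530, 1 s cycles) in 1536-well TRHR cells with fluo-8 dye, after 10-cycle baseline and 23 nL compound addition; TRH at EC20 (10 nM final) added afterwards for the enhancer phase.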
# TRPML1 agonist = qHTS for Agonists of the Human Mucolipin Transient Receptor Potential 1 (TRPML1) | Mucolipin-1 (Homo sapiens), Q9GZU1 | TRPML1-expressing cells, Ca2+ dye fluorescence, FDSS | activation, % (concentration not given with the values) | hit rate 0.12% among 410,000 | AID 624414, 2012; in the data active = activation above about 50%; inconclusive = mostly about 30% to 49%
#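 Kinetic FDSS Ca2+ read in Tet-induced TRPML1-DL cells (ABD Ca8 dye plus quencher, 45-90 min RT loading): baseline, then compound, then 110 s agonist window; EC80 agonist 54-4 at 4uM final added afterwards for a 110 s antagonist window.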
# HEK293 tox = qHTS of GLP-1 Receptor Inverse Agonists: Cytotox Screen | HEK293 cAMP-luciferase reporter cells, luminescence, 24 h | Potency, µM (titrated, usually from 38.3 µM), usual class: inhibitors | hit rate 0.13% among 410,000 | AID 624418, 2012;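 note: loss of luciferase light is scored as toxicity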
#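 Luminescence readout: signal drop marks cytotoxicity. Plated cells grew 12 h at 37 °C, 5% CO2, received 23 nL compound for 24 h, then got luciferase reagent, read after 12 min at RT.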
# TRPML1 blocker = qHTS for Inhibitors of the Human Mucolipin Transient Receptor Potential 1 (TRPML1); TRPML1-inducible cells, Ca2+ dye fluorescence, FDSS; hits give low values; inhibition of EC80 agonist-evoked calcium signal; activity change, negative = inhibition, % (concentration not given with the values); Mucolipin-1 (Homo sapiens), Q9GZU1; hit rate 0.02% among 390,000; in the data active = activity change below about -50%; inconclusive = between about -30% and that limit;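 note: stimulus is agonist 54-4 at its EC80 concentration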
#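 Calcium fluorescence in TRPML1-DL cells induced overnight with Tet: a 110 s read after compound pin addition, then a 110 s antagonist read after challenge with 54-4 at 4 uM final (EC80).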
# TRHR enhancer-2 = qHTS for Small Molecule Agonists and Allosteric Enhancers of Human TRH Receptor: Confirmation Screen for Enhancers; 970 tested, under 10 active; TRH receptor cell assay, enhancer confirmation qHTS; shares compounds with TRHR enhancer-1; activity change, negative = inhibition, % at 46.1 µM;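 note: compound effect scored on response to added TRH at EC20 of 10 nM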
# TRHR agonist-2 = qHTS for Small Molecule Agonists and Allosteric Enhancers of Human TRH Receptor: Confirmation Screen for Agonists. shares compounds with TRHR enhancer-1. TRHR-expressing cells, agonist activation read-out. Potency, µM (titrated, usually from 46.1 µM), actives largely listed as activators. hit rate 8% among 970; note: nearly all actives have a fitted effect of over 75% in size
# A number is an active result; 0 = inactive; ? = inconclusive; - = no result shown. An excerpt weighted towards active compounds, which were near 0.93% of everything screened. Unless noted, calls come from the whole dose curve; as a rule, active = well fitted curve in the direction sought with a large enough effect; inconclusive = small, poorly fitted or top-dose-only effect, or another doubt; inactive = no such curve, though single readings can be large; an effect the other way counts as inactive or inconclusive.
SMILES,PTHR1 ag,TRHR enhancer-1,TRHR agonist-1,TRPML1 agonist,HEK293 tox,TRPML1 blocker,TRHR enhancer-2,TRHR agonist-2
Nc1nonc1/C(=N/O)N1CCN(CCO)CC1,0,88,0,0,0,0,0,0
COc1ccc(C(CNC(=O)c2cccc(S(=O)(=O)N3CCCC3)c2)N2CCCC2)cc1 (centres undefined),0,0,0,0,0,0,-,-
Cc1ccnc2c1ccc1ccccc12,0,0,0,0,0,0,-,-
CCCCNC(=O)[C@@H]1CC=C[C@@H]2CCN(C3CCCCC3)C(=O)[C@@H]21,-,-,-,0,-,-,-,-
Cc1ccc(O)c(C(=O)c2cc(C#N)c3nc4ccccc4n3c2)c1,0,0,42,0,0,0,0,?
c1ncc2snnc2n1,-,-,-,0,-,-,-,-
CCn1ccnc1[C@@H]1C[C@H]2CN(Cc3ccccc3OC)C(=O)[C@]23CCCN13,0,46,0,0,0,0,0,0
O=c1[nH]c(N2CCN(Cc3ccccc3)CC2)nc2c1CCC2,?,41,0,0,0,0,0,0
CCOCC(=O)Nc1ccc(C)c(Cl)c1,0,62,0,0,0,0,0,0
O=[N+]([O-])c1ccc(O/N=[N+](\[O-])N2CCN(c3ncccn3)CC2)c([N+](=O)[O-])c1,-,-,-,0,-,0,-,-
O=C(Nc1ccc(CN2CCOCC2)cc1)c1ccc(F)cc1,0,56,0,0,0,0,0,0
Nc1[nH]c2cc([N+](=O)[O-])ccc2c1-c1ccccn1,0,0,31,0,?,0,0,?
O=C(NCc1nnc(-c2cc3ccccc3[nH]2)o1)c1ccccc1,-,0,0,-,-,-,-,-
Cc1ccc(S(=O)(=O)N2CCN(CC(=O)Nc3ccc4c(c3)CCC4)CC2)cc1C,0,44,0,0,0,0,0,0
COc1nc(N)nc(CC(=O)C2CC2)n1,0,62,0,0,0,0,0,0
c1nc(SSc2ncc3n[nH]nc3n2)nc2n[nH]nc12,-,-,-,0,-,-,-,-
CCNc1nc(C#N)nc2c1ncn2-c1cccc(Cl)c1,-,0,0,-,-,-,-,-
COc1ccc(-c2cc(C(F)(F)F)c3c(n2)sc2c(O)cc(=O)[nH]c23)c(OC)c1,0,0,34,0,0,0,0,?
COc1cccc(N(CC(=O)NCCN2CCOCC2)S(=O)(=O)c2ccccc2)c1,0,0,0,0,0,0,-,-
CC(C)(C)CN1CCNC(=O)C1CC(=O)NCCc1ccccc1F (centres undefined),0,31,0,0,0,0,-,-
Clc1cccc(Cl)c1CSc1nnc(-c2ccncc2)s1,0,0,0,0,0,0,0,?
Cn1cc(-c2ccccc2C(N)=O)c(=O)c2cc(Cl)ccc21,0,0,0,0,0,0,-,-
Cc1c(NC(=O)Cn2nc(C(F)(F)F)c3c2CCCC3)c(=O)n(-c2ccccc2)n1C,0,58,0,0,0,0,0,0
C=CCN(C(=O)CSc1nc2[nH]ncc2c(=O)n1-c1ccccc1OC)c1ccccc1,0,0,31,0,0,0,0,0
COc1cccc2c(=O)c3c(cnn3C)n(C)c12,0,0,0,0,0,0,-,-
SMILES,PTHR1 ag,TRHR enhancer-1,TRHR agonist-1,TRPML1 agonist,HEK293 tox,TRPML1 blocker,TRHR enhancer-2,TRHR agonist-2
O=C(c1ccc(CSc2nc3ccncc3n2Cc2ccccc2F)cc1)N1CCCCC1,0,58,0,0,0,0,0,0
Cc1c(NC(=O)Cn2nc(C(=O)O)c3ccccc3c2=O)c(=O)n(-c2ccccc2)n1C,0,46,0,0,0,0,0,0
Cc1cnc2ccc3ccccc3c2c1C,-,-,-,0,-,-,-,-
COc1ccc(Nc2nc(N)c([N+](=O)[O-])c(N3CCN(C)CC3)n2)cc1,0,46,0,0,0,0,0,0
COc1ccc(Cl)cc1S(=O)(=O)NC(C)C(=O)NCCCn1ccnc1 (centres undefined),0,67,0,0,0,0,0,0
CCOc1cccc(NC(=O)C2CC(=O)NC(=Nc3ccccc3)S2)c1 (centres undefined),0,84,0,0,0,0,0,0
CN(CC(=O)N1CCCCC1)S(=O)(=O)c1ccc(Cl)cc1,0,0,0,0,0,0,-,-
CCCN1CC(=O)N2C(c3cccc(OC)c3OC)c3[nH]c4ccccc4c3C[C@H]2C1=O (some centres undefined),0,0,0,0,0,0,-,-
Cc1ccnc(NC(=O)CCC(=O)N(Cc2ccco2)C(C(=O)NC(C)C)c2ccc(F)cc2)c1 (centres undefined),?,43,0,0,0,0,0,0
O=C1CCCN1CCCNc1ncnc2c1cnn2-c1ccc(Cl)cc1,0,54,0,0,0,0,0,0
CCc1nnc(NC(=O)C2CCN(c3ncnc4sc(C)c(C)c34)CC2)s1,0,42,0,0,0,0,0,0
CCOC(=O)c1cc(C)sc1NC(=O)CSc1nnnn1C,0,0,0,0,0,0,-,-
Cc1cc(-c2nnc(SCc3ccccn3)o2)no1,0,31.2,0,0,0,0,-,-
COc1cccc(/C=N/NC(=O)c2c(C)nc3ccc(Br)cn23)c1O,0,0,35,0,?,0,0,?
CC(C)(C)n1ncc2c(=O)n(Cc3cccc(F)c3)cnc21,-,-,-,0,-,0,-,-
C=CCN1C=C/C(=C\C=C(C#N)C#N)c2ccccc21,0,0,0,0,?,0,-,-
CC(C)(C)CN1CCNC(=O)C1CC(=O)NCCc1cnn(-c2ccccc2)c1 (centres undefined),0,0,0,0,0,0,-,-
Cc1occc1C(=O)NNC(=O)Nc1ccc(Cl)c(Cl)c1,0,0,0,0,0,0,-,-
CS/C(=C\[N+](=O)[O-])Nc1ccc(OC(F)(F)F)cc1,0,43,0,0,0,0,0,?

# Screening data as filed in PubChem BioAssay.
